Reference: PubChem BioAssay
Calls of active or inactive are those of the source.

Key:
[1] = system: Plasmodium falciparum Sir2 (PF13_0152, Sir2A); experiment: pfSir2 binders on small-molecule microarrays, primary screen, biochemical, small-molecule microarray, 635 nm fluorescence (AID 1098); details: small-molecule microarray binding, fluorescence 635 nm; higher = more signal;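 further: score merges spot fluorescence intensity with its signal-to-noise ratio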
[2] = small-molecule microarray binders of probe aDKK1, primary screen, biochemical, biotinylated probe, 635/667 nm fluorescence (AID 1099); details: higher = more signal;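 further: score merges 667nm spot fluorescence with signal to noise across triplicate slides; reference of the scale not given here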
[3] = small-molecule microarray binders of probe aCHRDL2, primary screen, biochemical, biotinylated probe, 635/667 nm fluorescence (AID 1100); details: higher = more signal
[4] = splicing luciferase reporter signal modulators, primary screen, spliceosome inhibition project, cell-based, HEK293, splice +/- reporter (AID 1101); details: luminescence, 24 h, higher = more signal, called active from +8 up or from −8 down;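 further: HEK293 cells carrying a splicing-competent luciferase reporter gene; test concentration not given here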
[5] = target: Fibroblast growth factor 10 (Homo sapiens) (UniProt O15520); experiment: FGF10 binders on small-molecule microarrays, primary screen, biochemical, small-molecule microarray, 635 nm fluorescence (AID 1102); details: FGF10 binding, fluorescence 635 nm, higher = more signal
[6] = system: glycogen synthase kinase-3 (GSK3A per assay name; protocol says GSK3B); experiment: GSK3 binders on small-molecule microarrays, primary screen, biochemical, small-molecule microarray, 635 nm fluorescence, GSK3A (AID 1103); details: small-molecule microarray binding, fluorescence 635 nm; higher = more signal; further: the record names both GSK3A and GSK3B
[7] = target: Epidermal growth factor receptor (Homo sapiens) (UniProt P00533); experiment: EGFR binders on small-molecule microarrays, primary screen, biochemical, small-molecule microarray, 635 nm fluorescence (AID 1104); details: EGFR binding, higher = more signal;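 further: score merges 667 nm emission intensity with spot signal to noise over triplicate slides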
[8] = target: Follistatin-related protein 3 (Homo sapiens) (UniProt O95633); experiment: FSTL3 binders on small-molecule microarrays, primary screen, biochemical, small-molecule microarray, 635 nm fluorescence (AID 1105); details: FSTL3 binding, higher = more signal;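 further: score merges emission near 667 nm and signal to noise per printed spot across three slides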
[9] = target: Dickkopf-related protein 1 (Homo sapiens) (UniProt O94907); experiment: DKK1 binders on small-molecule microarrays, primary screen, biochemical, small-molecule microarray, 635 nm fluorescence scan (AID 1106); details: DKK1 binding, higher = more signal;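 further: score merges emission near 667 nm with signal to noise over three replicate slides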
[10] = system: Inhibin beta A chain (activin A); experiment: INHBA (activin A) binders on microarrays, primary screen, biochemical, small-molecule microarray, 635 nm fluorescence scan (AID 1107); details: small-molecule microarray binding, higher = more signal;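 further: mouse activin A protein probed at 4.33 µg/mL on printed slides; score merges bound-protein fluorescence near 667 nm with spot signal-to-noise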

Chain of Epidermal growth factor receptor (Homo sapiens) (P00533 whole entry, looked up): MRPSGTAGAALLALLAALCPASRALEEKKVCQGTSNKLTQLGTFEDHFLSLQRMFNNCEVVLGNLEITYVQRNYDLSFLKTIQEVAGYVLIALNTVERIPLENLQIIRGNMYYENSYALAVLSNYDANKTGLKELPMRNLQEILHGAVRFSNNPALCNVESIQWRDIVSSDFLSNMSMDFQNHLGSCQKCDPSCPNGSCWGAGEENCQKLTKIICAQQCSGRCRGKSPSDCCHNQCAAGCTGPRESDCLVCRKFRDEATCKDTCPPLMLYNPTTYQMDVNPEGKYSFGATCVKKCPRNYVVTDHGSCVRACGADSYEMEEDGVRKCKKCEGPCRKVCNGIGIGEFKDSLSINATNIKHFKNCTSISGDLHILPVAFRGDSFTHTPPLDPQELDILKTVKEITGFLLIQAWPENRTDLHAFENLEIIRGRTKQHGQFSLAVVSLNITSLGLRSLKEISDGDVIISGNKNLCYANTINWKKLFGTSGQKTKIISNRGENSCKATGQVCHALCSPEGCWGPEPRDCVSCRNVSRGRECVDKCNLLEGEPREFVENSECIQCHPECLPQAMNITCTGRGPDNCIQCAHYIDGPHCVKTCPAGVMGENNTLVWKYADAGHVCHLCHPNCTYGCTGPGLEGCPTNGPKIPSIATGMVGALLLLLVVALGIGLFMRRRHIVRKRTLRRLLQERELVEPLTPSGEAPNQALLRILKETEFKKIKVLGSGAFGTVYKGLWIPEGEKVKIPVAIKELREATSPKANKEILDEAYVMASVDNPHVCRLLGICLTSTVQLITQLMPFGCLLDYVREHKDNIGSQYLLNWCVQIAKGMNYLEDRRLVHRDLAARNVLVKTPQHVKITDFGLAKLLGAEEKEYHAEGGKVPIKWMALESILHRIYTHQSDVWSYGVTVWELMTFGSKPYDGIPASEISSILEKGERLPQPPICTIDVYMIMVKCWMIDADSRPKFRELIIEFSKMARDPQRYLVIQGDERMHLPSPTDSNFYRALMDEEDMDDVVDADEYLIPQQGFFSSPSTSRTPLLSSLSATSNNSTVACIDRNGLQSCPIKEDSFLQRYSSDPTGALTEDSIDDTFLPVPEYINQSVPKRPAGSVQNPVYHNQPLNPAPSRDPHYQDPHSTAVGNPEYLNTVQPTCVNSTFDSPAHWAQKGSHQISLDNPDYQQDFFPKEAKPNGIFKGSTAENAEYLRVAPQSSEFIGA
Chain of Fibroblast growth factor 10 (Homo sapiens) (O15520 whole entry, looked up): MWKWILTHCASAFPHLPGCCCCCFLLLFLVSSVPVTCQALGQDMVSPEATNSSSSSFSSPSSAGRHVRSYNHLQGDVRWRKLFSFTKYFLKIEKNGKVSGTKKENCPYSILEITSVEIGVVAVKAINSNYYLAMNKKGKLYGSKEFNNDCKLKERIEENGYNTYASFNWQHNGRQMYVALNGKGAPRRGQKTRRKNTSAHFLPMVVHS
Chain of Dickkopf-related protein 1 (Homo sapiens) (O94907 whole entry, looked up): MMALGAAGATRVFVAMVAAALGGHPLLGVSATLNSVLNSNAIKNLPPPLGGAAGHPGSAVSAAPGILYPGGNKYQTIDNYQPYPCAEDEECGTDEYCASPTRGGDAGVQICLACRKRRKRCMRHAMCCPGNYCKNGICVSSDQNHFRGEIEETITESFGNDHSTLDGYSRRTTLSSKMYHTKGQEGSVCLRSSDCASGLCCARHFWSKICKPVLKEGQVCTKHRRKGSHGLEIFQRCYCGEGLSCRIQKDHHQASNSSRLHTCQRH
Chain of Follistatin-related protein 3 (Homo sapiens) (O95633 whole entry, looked up): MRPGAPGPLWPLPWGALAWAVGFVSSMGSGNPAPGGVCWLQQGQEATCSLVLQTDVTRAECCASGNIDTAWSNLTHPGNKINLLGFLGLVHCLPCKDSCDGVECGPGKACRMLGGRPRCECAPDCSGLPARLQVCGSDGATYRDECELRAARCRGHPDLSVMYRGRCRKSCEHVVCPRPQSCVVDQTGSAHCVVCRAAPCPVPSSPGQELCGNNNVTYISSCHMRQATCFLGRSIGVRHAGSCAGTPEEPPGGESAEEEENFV

SMILES	composite z-score [1]	composite z-score [2]	composite z-score [3]	z-score [4]	composite z-score [5]	composite z-score [6]	composite z-score [7]	composite z-score [8]	composite z-score [9]	composite z-score [10]
COC(=O)[C@@H]1CC[C@H](C)[C@@H](c2ccc(C)cc2)N1C(=O)c1ccc(C=NOC(C)CN2CCCCc3nc(C)c(C)cc32)cc1 (stereo not given in full)	0.775	-0.136	0.174	-0.423 (inactive)	0.127	-0.626	0.598	0.0406	0.323	1.49
COc1ccc(O[C@H]2C=C[C@@H](c3ccccc3)O[C@@H]2CON=C[C@@H](C)[C@H](OCc2ccccc2)C(C)C)cc1	-0.369	-0.406	-0.17	0.275 (inactive)	-1.11	-1.04	-0.805	-0.761	-0.733	0.272
COC(=O)CC=C[C@@H](C)[C@H](OC)c1ccccc1Br	-0.581	-0.133	-0.499	-0.0767 (inactive)	0.0042	0.169	0.181	0.231	0.503	0.887
CO[C@@H]1COC(=O)CCC[C@@H](C)[C@H](OC)COC(=O)CCC[C@H]1C	0.691	-0.224	-0.755	0.349 (inactive)	0.0939	0.534	0.379	0.715	0.731	-0.0672
COCC1=C2[C@@H](CCc3ccccc3)OB(O)C[C@@H]2n2c(=O)n(-c3ccccc3)c(=O)n2C1	0.48	-0.32	-0.448	0.184 (inactive)	0.511	-0.114	0.492	0.444	0.374	0.632
CCOC(=O)CCN1C(=O)[C@H]2[C@H]3[C@H](O)[C@H](O)CC(=NOC[C@@H](O)COCc4ccco4)[C@@H]3CC[C@H]2C1=O	0.0645	0.587	0.437	0.395 (inactive)	-0.133	-0.412	-0.0138	-0.295	-0.144	0.383
CCCC[C@@H]1C[C@H]1[C@@H](NS(=O)(=O)c1cccc2cccnc12)c1ccc(-c2ccccc2)cc1	-0.383	0.583	1.09	1.19 (inactive)	0.0068	-0.356	-1.26	-0.417	-0.475	0.76
CC(=O)OC[C@H]1O[C@H](CCON=C(C)CCC(=O)OC[C@H]2O[C@H](C#Cc3ccccc3)C=C[C@@H]2Oc2ccc(C)cc2)C=C[C@@H]1OC(C)=O	0.825	-0.304	-0.632	-0.35 (inactive)	0.167	-0.219	0.259	0.521	0.495	0.659
COc1cccc([C@@H]2Oc3ccc(Br)cc3C(=O)[C@H]2O)c1	0.237	-0.257	-0.423	-1.7 (inactive)	1.19	0.101	0.312	0.892	0.221	0.287
COc1ccc([Si](C)(C)[C@H]2[C@H](CC(=O)N3CCC[C@H]3CO)O[C@@]3(C(=O)N(Cc4cccc(N5C(=O)COc6ccccc65)c4)c4ccccc43)[C@@H]2C)cc1	1.21	-0.248	-0.364	-0.867 (inactive)	0.369	0.803	0.771	0.959	0.519	0.572
O=C(NN=C1C[C@@H](O)[C@@H](O)[C@@H]2[C@@H]3C(=O)N(c4ccc(F)cc4F)C(=O)[C@@H]3CC[C@@H]12)OCc1ccccc1	0.328	-0.269	-0.232	0.464 (inactive)	-0.0739	-0.0799	0.452	0.297	0.092	-0.103
CO[C@@H]1COC(=O)CC=C[C@@H](C)[C@@H]2C=C[C@H](O)[C@@H](COC(=O)CCC[C@H]1C)O2	0.686	-0.177	-0.899	-1.09 (inactive)	0.375	0.329	1.21	1.11	1.25	1.45
CC=CC1=C(CO)[C@H](O)[C@H]2O[C@H]2[C@H]1O	0.412	-0.346	-0.786	-0.383 (inactive)	0.805	1.23	0.393	0.578	1.07	-0.047
COC(=O)C1=C(C)[C@@H](O)[C@@H](C)[C@H](c2c(OC)c(OC)c(C)c(OC)c2OC)O1	0.191	-0.27	-0.595	-0.361 (inactive)	0.256	-0.419	0.269	0.398	0.56	0.394
C=C(/C(=C/C[C@H](OC(=O)c1ccncc1)c1ccc(OCCO)cc1)c1cnc2ccccc2c1)C(C)C	0.933	-0.196	-0.163	0.215 (inactive)	1.61	1.07	1.07	1.38	0.856	1.7
CC(=O)OC[C@H]1O[C@H](CCON=C(C)CCN2CCc3nc(-c4ccccc4)c(-c4ccccc4)cc3C2)C=C[C@@H]1OC(C)=O	0.323	-0.154	0.101	0.82 (inactive)	-0.422	0.102	0.392	0.189	0.222	1.16
O=C1C[C@]2(c3ccc([N+](=O)[O-])cc3)C(=O)N(CCN3CCOCC3)c3cc(CO)ccc3[C@H]2N1CC12CC3CC(CC(C3)C1)C2	0.39	0.398	0.793	0.14 (inactive)	-0.629	0.163	-1	-0.258	-1.22	0.6
COc1ccc(-c2ccc3c(n2)CCCN3CC(O)CN2CCCc3nc(C)c(C)cc32)cc1 (stereo not given)	0.879	0.323	0.386	-0.155 (inactive)	0.817	0.871	0.691	0.995	1.39	1.6
CCOC(=O)CCN1C(=O)[C@H]2[C@H]3[C@H](O)[C@H](O)CC(=NOC[C@@H](O)COCc4ccco4)[C@H]3CC[C@H]2C1=O	0.413	0.0262	-0.5	-1.12 (inactive)	0.449	0.596	0.328	0.608	0.433	0.0553
O=C1[C@H]2[C@H]3[C@H](O)[C@H](O)CC(=NO[C@@H]4O[C@H](CO)[C@@H](O)[C@H](O)[C@H]4O)[C@@H]3CC[C@H]2C(=O)N1c1ccc(F)cc1F	0.406	-0.157	-0.445	-0.244 (inactive)	0.794	0.703	0.541	0.608	0.451	-0.114
CCCC=C(CCC)[C@@H](NC(=O)c1ccc(-c2ccccc2)cc1)c1ccc(C(=O)OC)cc1	0.407	0.245	1	-0.492 (inactive)	-0.316	0.472	-0.237	0.0286	-0.673	0.244
O=C1[C@H]2[C@H]3[C@H](O)[C@H](O)CC(=NO[C@@H]4O[C@H](CO)[C@@H](O)[C@H](O)[C@H]4O)[C@H]3CC[C@H]2C(=O)N1Cc1ccccc1	0.366	-0.223	-0.752	-0.741 (inactive)	0.437	0.656	0.426	0.0042	-0.566	-1.42
COc1cccc([C@H]2Oc3ccc(OC)cc3C(=NO[C@H](C)c3cn([C@@H]4COC[C@H]4O)nn3)[C@@H]2O)c1	0.53	-0.393	-0.381	-0.992 (inactive)	-0.481	-1.14	-0.0724	-0.525	0.0385	0.0726
CC(C)NC(=O)[C@@H]1c2ccccc2C(=O)N(CC23CC4CC(CC(C4)C2)C3)[C@H]1c1ccc(CO)cc1	1.45	0.171	0.46	-1.21 (inactive)	0.596	1.23	0.582	1.28	0.651	0.43
C[C@@H](c1ccccc1)N1C(=O)[C@H]2[C@H]3[C@H](O)C=CC(=O)[C@@H]3CC[C@H]2C1=O	-0.0301	-0.293	-0.674	0.432 (inactive)	0.373	0.606	0.54	0.699	0.557	0.25
